For orientation: Inhibition means the change of the read-out against control, counted positive when it falls.

Potency and affinity values are given separately.

In ChEMBL document CHEMBL4513146, “CO-ADD screening of Karazin Kharkiv National University (Ukraine) compounds” one finds Inhibition data, which are given here for 15 compounds.

The test system of the assay is Candida albicans. The conditions noted are these: Concentration 32 ug.mL-1; ASSAY_TEST Inhibition of Fungal Growth; detection method Absorption (OD530).
Consider `COc1ccc(NC(=O)Cn2nc3ccc(SC4CCCCC4)nn3c2=O)cc1OC`, for which the Inhibition is recorded as 4.98%.
Turning to `Cc1cccc(NC(=O)CSc2nnc3ccc(C(=O)Nc4cccc(F)c4)cn23)c1`, the Inhibition was 1.08%.
To `CCc1cccc(NC(=O)Cn2nc3c(SC4CCCCC4)nccn3c2=O)c1` belongs 12%.
For `CC(C)NC(=O)CSc1nnc2c(=O)n(Cc3ccc(F)cc3)ccn12`, the Inhibition came to 2.95%.
Take `Cc1ccc(Oc2nccn3c(=O)n(CC(=O)Nc4ccccc4C(F)(F)F)nc23)cc1`: the Inhibition is 0.6%.
As for `Cc1ccccc1CN(c1ccc(C(C)C)cc1)S(=O)(=O)c1cccn2c(C)nnc12`, the figure is 4.49%; as for `Cc1ccc(CN(c2cccc(F)c2)S(=O)(=O)c2ccc3nnc(C)n3c2)cc1`, 1.78%.
To `CCOc1ccc(C(=O)CSc2nnc3c(=O)n(-c4ccc(F)cc4)ccn23)cc1` belongs 1.29%; to `COc1cccc(NC(=O)Cn2nc3c4cc(-c5ccc(Cl)cc5)nn4ccn3c2=O)c1`, 4.47%.
As for `COc1ccc(Cl)cc1NC(=O)CSc1nc2ccccc2n2c(C(C)C)nnc12`, the figure is 58.61%; as for `O=C(Cn1nc2c(Oc3ccccc3)nccn2c1=O)Nc1ccc2c(c1)OCO2`, 2.95%; as for `COc1cccc(CN(c2ccc(F)cc2)S(=O)(=O)c2ccc3nnc(C)n3c2)c1`, -0.17%.
In the case of `CC(C)c1ccc(N(Cc2cc(F)cc(F)c2)S(=O)(=O)c2cccn3cnnc23)cc1`, the Inhibition is listed as 0.58%.
To `Cc1ccc(Sc2nccn3c(=O)n(CC(=O)Nc4ccc(Br)cc4)nc23)c(C)c1` belongs -1.11%; to `CCCCOc1ccc(-c2cc3c4nnc(SCC(=O)Nc5ccccc5Cl)n4ccn3n2)cc1`, 2.9%.
